Measured values from PubChem BioAssay (Tox21).
Where “and” joins values, the source holds several entries; their conditions need not be identical. Identical values can stand only once. Results filed as inconclusive are left out. Entries that show only a call come without a potency. A structure can be active in one record and inactive in another. Calls of active or inactive are those of the source. Calls follow the shape of the dose curve; as a rule, active = well fitted cell-killing curve with a large enough effect in the repeat runs; inconclusive = weak or mixed curves, or effect the other way; inactive = flat fitted curve, though single readings scatter.

experiment: qHTS assay to identify small molecule agonists of the estrogen receptor beta (ER-beta) signaling pathway - cell viability counter screen (AID 1259380); details: ER-beta-bla HEK293T viability, CellTiter-Glo luminescence, 16 h; series mostly up to 92.4 µM; also: nearly all actives have a fitted effect of over 30% in size
Excerpt: National Center for Advancing Translational Sciences [NCATS]
NIH Chemical Genomics Center [NCGC]
U.S. Environmental Protection Agency [EPA]
National Institutes of Environmental Health Sciences [NIEHS]
National Toxicology Program [NTP]
U.S. Food and Drug Administration [FDA]
Estrogen receptor (ER), a nuclear hormone receptor, plays an important role in development, metabolic homeostasis and reproduction. Two subtypes of ER, ER-alpha and ER-beta, have similar expression patterns with some uniqueness in both types. Endocrine disrupting chemicals (EDCs) and their interactions with steroid hormone receptors like ER causes disruption of normal endocrine function. To identify the compounds that activate ER signaling, an ER beta-UAS-bla GripTite cell line (Life Technologies, Madison, WI, USA) containing a beta-lactamase reporter gene under the control of an UAS response element was used to screen Tox21 10K compound library. The cytotoxicity of the Tox21 compound library against the ER-beta-bla cell line was tested in parallel by measuring the cell viability using CellTiter-Glo assay in the same wells.
Tox21 Assay Protocol Summary:
ER-beta-UAS-bla HEK293T cells were dispensed at 2,000 cells/5 uL of assay medium containing 2% charcoal stripped FBS per well into black wall/clear-bottom 1536-well plates using a Multidrop Combi (ThermoFisher Scientific, Waltham, MA) dispenser. After the assay plates were incubated at a 37C and 5% CO2 for 6 hr, 23 nL of compounds dissolved in DMSO, positive controls or DMSO only was transferred to the assay plate by a Pintool station (Kalypsys, San Diego, CA). The plates were incubated at 37C and 5% CO2 for 16 hr. Then 1 uL of LiveBLAzerTM B/G FRET substrate was added using a BioRAPTR FRD (Flying Reagent Dispenser, Aurora Discovery, San Diego, CA) and then the plates were incubated at room temperature for 2 hours, and fluorescence intensity was measured by an Envision plate reader (PerkinElmer, Shelton, CT). For cell viability readout that measures cytotoxicity, 4 uL/well of CellTiter-Glo reagent was added into the assay plates using a FRD. After 30 min incubation at room temperature, the luminescence intensity in the plates was measured using a ViewLux (PerkinElmer) plate reader.
Potency is read from the fitted curve at half-maximal effect.

SMILES	Potency	activity change, negative = cytotoxicity
O=S(=O)(O)c1ccc2nc(-c3ccccc3)[nH]c2c1	23.2 µM (active)	–
CC(C)(C)c1cc(C(C)(C)C)c(O)c(C(C)(C)C)c1	inactive and 48.6 µM (active)	–
CCC(=O)/C=C/C1C(C)=CCCC1(C)C (stereo not given)	inactive	–
CCN(CC)C(=S)SSC(=S)N(CC)CC	222 nM (active) and 133 nM (active)	–
CC(C)CCOCc1ccccc1	inactive	–
CCCCC/C=C/CC1CC(=O)OC1=O (stereo not given)	inactive	–
CC(C)(C)NC(=O)[C@@H]1CN(Cc2cccnc2)CCN1C[C@@H](O)C[C@@H](Cc1ccccc1)C(=O)N[C@H]1c2ccccc2C[C@H]1O	inactive	–
CCCCCCCCCCCCc1ccccc1O	30.2 µM (active) and 27.3 µM (active)	–
CCCCCCCCCCCCCCCCCl	–	3.21% [at 19 µM] (inactive)
O=c1n(CC2CO2)c(=O)n(CC2CO2)c(=O)n1CC1CO1 (stereo not given)	inactive	–
NC(Cc1ccc(Cl)cc1)C(=O)O (stereo not given)	–	-2.17% [at 0.349 µM] (inactive)
Nc1nc(=S)c2[nH]cnc2[nH]1	3.06 µM (active) and 2.98 µM (active)	–
Oc1c(Cl)cc(Cl)cc1Sc1cc(Cl)cc(Cl)c1O	54.6 µM (active) and 61.1 µM (active)	–
Cc1cccc(O)c1C	inactive	–
COC(=O)/C=C/c1ccccc1	inactive	–
CC(C)CCOC(=O)c1ccc(N(C)C)cc1	inactive	–
O=C1CC2(CCCC2)CC(=O)N1CCCCN1CCN(c2ncccn2)CC1	4.86 µM (active)	–
CCCOC(=O)c1cc(O)c(O)c(O)c1	inactive	–
CN(C)c1ccc(C(=C2C=CC(=[N+](C)C)C=C2)c2ccccc2)cc1	5.31 µM (active) [middle of 4 runs]	–
c1cnc2cc3c(cc2n1)C1CNCC3C1	inactive	–

SMILES	Potency	activity change, negative = cytotoxicity
COc1ccc(CCN2CCC(Nc3nc4ccccc4n3Cc3ccc(F)cc3)CC2)cc1	9.9 µM (active) and 23.7 µM (active)	–
O=C(Cl)c1cccc(C(=O)Cl)c1	inactive	–
O=C(O)Cn1cnnn1	inactive	–
c1ccc2c(c1)-c1cccc3c1c-2cc1ccccc13	inactive	–
Cc1scc2c1N(C(=O)CN1CCN(C)CC1)c1ccccc1NC2=O	inactive	–
CC1=C(C=O)C(C)(C)CC=C1	inactive	–
CCc1ccc(C(c2ccc(CC)cc2)C(Cl)Cl)cc1	inactive	–
Oc1ccc(Cl)cc1Cc1cc(Cl)ccc1O	49.4 µM (active) and 48.6 µM (active) and 18.8 µM (active)	–
CCCCOCCOC(=O)c1ccccc1C(=O)OCCOCCCC	inactive	–
CCOC(=O)C(C)C(C)=O (stereo not given)	inactive	–
C=CC(=O)OCCCCCCOC(=O)C=C	24.3 µM (active)	–
CC(C(O)c1ccc(O)cc1)N1CCC(Cc2ccccc2)CC1 (stereo not given)	inactive	–
CC(=O)N[C@@H](CS)C(=O)O	inactive	–
CNCCC(Oc1ccc(C(F)(F)F)cc1)c1ccccc1 (stereo not given)	26.9 µM (active) and 13.3 µM (active)	–
CC(C)(C)NCC(O)c1cc(O)cc(O)c1 (stereo not given)	inactive	–
CC(C)CCCCCCc1ccc(O)cc1	3.92 µM (active) and 61.1 µM (active)	–
Cc1cc(C(C)(C)C)c(O)c(C(C)(C)C)c1	inactive	–
Cc1cc(Cc2cc(C)cc(C(C)(C)C)c2O)c(O)c(C(C)(C)C)c1	13.8 µM (active) and 21.7 µM (active)	–
Cc1cccc([N+](=O)[O-])c1C(=O)O	inactive	–
C=C(C)C1CC=C(C)C(OC(C)=O)C1 (stereo not given)	inactive	–
